Screening data deposited in PubChem by National Center for Advancing Translational Sciences (NCATS).
ELG1 DNA repair = qHTS screen for small molecules that inhibit ELG1-dependent DNA repair in human embryonic kidney (HEK293T) cells expressing luciferase-tagged ELG1. 330,000 tested, 2.3% active. HEK293T ELG1-luciferase reporter, luminescence, 16 h; DNA damage induced by 5-fluorouridine. Potency, µM (top dose mostly 46.1 µM), for inactives: top-dose activity change, negative = inhibition, actives largely listed as inhibitors; further: on the % scale 0 is the no-effect control and ±100 the full control effect; nearly all actives have a fitted effect of over 55% in size
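Cells (2,000 per well) received 5-fluorouridine plus test compound or DMSO and were incubated 16 hr at 37 °C, 5% CO2. Luciferase activity was read by luminescence 30 min after ONE-Glo addition; signal suppression marked inhibition of damage-induced ELG1 function.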
SW480 rereplic = A quantitative high throughput screen for small molecules that induce DNA re-replication in SW480 colon adenocarcinoma cells; SW480 DNA re-replication, Hoechst DNA content imaging, 48 h; Potency, µM (doses to about 46.1 µM), without a hit: at the highest dose re-replication activation, most hits filed as activators; 340,000 tested, 1.8% active; AID 624297, 2012; further: % of control where 0% means no effect; nearly all actives have a fitted effect of over 55% in size
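Treated cells incubate 48 hr (37 C, 5% CO2), are stained 40 min with Hoechst, and nuclear fluorescence is enumerated; a rise in nuclei with high DNA signal marks re-replication.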
MCF10A rerep = A quantitative high throughput screen for small molecules that induce DNA re-replication in MCF 10a normal breast cells | MCF 10A DNA re-replication, Hoechst nuclear intensity, 48 h | Potency, µM (titrated, usually from 46.1 µM), inactives show top-dose activity, positive = re-replication, most hits filed as activators | 350,000 tested, 2.9% active | AID 624296, 2012; further: % of control where 0% means no effect; nearly all actives have a fitted effect of over 50% in size
KB-3-1 tox = qHTS assay for MDR1-selective chemotherapeutics: Primary screen using the parental adenocarcinoma cell KB-3-1; 400,000 tested, 1.4% active; Potency, µM (titrated, usually from 46.1 µM), actives largely listed as cytotoxic; KB-3-1 viability, CellTiter-Glo ATP luminescence, 72 h; further: on the % scale 0 is the no-effect control and ±100 the full control effect; nearly all actives have a fitted effect of over 60% in size
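72 h, 37 °C compound treatment of KB-3-1 parental cells; CellTiter-Glo added, 10 min, luminescence read. Data corrected against DMSO-only plates and normalized before curve fitting.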
KB-V1 cytotox = qHTS assay for MDR1-selective chemotherapeutics: Primary screen using the drug-selected MDR subline cells KB-V1 | KB-V1 MDR cells viability, CellTiter-Glo, 72 h | Potency, µM (series often up to 46.1 µM), actives largely listed as cytotoxic | 400,000 tested, 3.4% active; further: on the % scale 0 is the no-effect control and ±100 the full control effect; nearly all actives have a fitted effect of over 60% in size
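Following 72 h at 37 degrees C with compound, KB-V1 cell viability was read by CellTiter-Glo luminescence, medium being phenol-red-free DMEM plus 10% FBS; concentration-response parameters came from normalized, curve-fitted qHTS data.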
The depositor's hits bear a star; i = inactive; ? = inconclusive; . = not tested or not shown; [ ] = another dose, or the depositor's remark. Rows were chosen to be rich in hits. Some 8.1% of all compounds tested hit in one or more screens of this group. The call rests on the fitted dose curve; in most records, active means well fitted curve in the direction sought with a large enough effect; inconclusive means small, poorly fitted or top-dose-only effect, or another doubt; inactive means no such curve, though single readings can be large; an effect the other way counts as inactive or inconclusive. Potency means the concentration at half of the fitted maximal effect.

SMILES	ELG1 DNA repair	SW480 rereplic	MCF10A rerep	KB-3-1 tox	KB-V1 cytotox
COc1ccc(Cl)cc1N(CC(=O)Nc1ccccc1C(=O)N1CCCC1)S(C)(=O)=O	3%	-4%	-3%	i	i
Cn1c2ccc(F)cc2c2ncn(CC3CCCO3)c(=O)c21 (stereo not drawn)	17%	?	1%	i	i
C/C(=N\NC(=S)Nc1cc(S(=O)(=O)N2CCOCC2)ccc1Cl)c1ccc(N2CCOCC2)cc1	?	2%	3%	i	i
COC(=O)c1cc(S(=O)(=O)N2CCN(C3CCCCC3)CC2)c[nH]1	7%	2%	12%	i	i
COCCNC(=O)c1cccc(OC2CCN(Cc3ccccc3OCCO)CC2)c1	2%	0%	5%	i	i
CCOC(=O)c1sc(NC(=O)CSc2ncn(-c3ccccc3)n2)nc1C	0%	-3%	1%	i	i
COc1cc(Br)cc(/C=C/c2ccc3cccc(O)c3n2)c1O	7.3µM*	34%	16µM*	?	i
Cc1cc(C(=O)N2CCOCC2)c(C)o1	1%	0%	-1%	i	i
O=c1c2ccccc2ncn1-c1ccccc1[N+](=O)[O-]	4%	-5%	12%	i	i
Cc1ccccc1CSCC(=O)Nc1ccccc1-c1ccccc1	-1%	?	17%	i	23µM*
FC(F)(F)c1ccncc1-c1nnnn1-c1ccc(Cl)cc1	?	-21%	5%	i	i
CCCCC/C=C\C/C=C\CCCCCCCC(=O)O	.	-6%	?	.	.
Cc1ccc(-n2c(O)c(C=NC3CCS(=O)(=O)C3)c3ccccc3c2=O)cc1C (stereo not drawn)	-16%	1%	3%	i	i
COc1ccc(C2NC(=O)NC(O)(C(F)(F)F)C2C(=O)c2ccc(F)cc2)cc1 (stereo not drawn)	3%	-5%	-3%	i	i
CC1(C(=O)NCc2cccs2)Cc2c(-c3ccc4c(c3)OCO4)ccnc2O1 (stereo not drawn)	.	.	.	5.2µM*	?
Cc1nc(C(=O)Nc2ccccc2Cl)cc2c1[nH]c1ccccc12	20%	?	-1%	7.3µM*	2.9µM*
Cc1ccc(CSc2nnc(SCC(=O)N/N=C/c3c[nH]c4ccccc34)s2)cc1	?	?	13µM*	?	i
Cc1cc(=O)[nH]c(N/N=C/C(C)c2ccccc2)n1 (stereo not drawn)	0%	1%	-6%	i	i
CCc1cccc(NC(=S)N(CCN(C)C)C(C)c2ccncc2)c1 (stereo not drawn)	-7%	-33%	-1%	i	?
Cc1ccc(-c2nc(NC(=O)c3nn(C)cc3[N+](=O)[O-])sc2C)cc1C	9.2µM*	1.5µM*	?	?	15µM*
N#Cc1c(NC(=O)COC(=O)C2CC3C=CC2C3)oc(-c2ccccc2)c1-c1ccccc1 (stereo not drawn)	-3%	-40%	18µM*	i	i
Oc1ccc2ccccc2c1/C=N/Nc1ccccc1	?	-3%	9%	?	i
COc1ccc(C(=O)c2cc([N+](=O)[O-])ccc2N2CCOCC2)cc1	?	0.37µM*	?	1.8µM*	0.52µM*
O=C1NC(c2ccc(Cl)c([N+](=O)[O-])c2)Nc2ccccc21 (stereo not drawn)	-18%	72%	6%	?	i
O=C(NNC(=O)c1cc2ccccc2cc1O)NC1CCCCC1	14%	1%	-19%	i	i
SMILES	ELG1 DNA repair	SW480 rereplic	MCF10A rerep	KB-3-1 tox	KB-V1 cytotox
Cc1ccc(CNC(=O)c2cc3sccc3n2Cc2ccc(F)cc2)cc1	.	.	.	i	i
O=C(c1ccc(CNS(=O)(=O)c2cccc(C(F)(F)F)c2)cc1)N1CCOCC1	?	-3%	-7%	i	13µM*
O=S(=O)(c1ccc(=S)[nH]c1)N1CCCC1	?	-2%	-2%	i	i
CCn1ncc(C2C(C(=O)Nc3ccc(C)cn3)=C(C)NC3=C2C(=O)CCC3)c1C (stereo not drawn)	-3%	0%	6%	i	?
CC(=O)[C@]1(O)Cc2c(O)c3c(c(O)c2[C@@H](O[C@H]2C[C@H](N)[C@H](O)[C@H](C)O2)C1)C(=O)c1ccccc1C3=O	.	-219%	2%	0.073µM*	1.8µM*
O=C(Nc1cccc([N+](=O)[O-])c1)c1[nH]ncc1Cl	?	20%	3%	i	23µM*
O=C(CN1CCN(c2ccc(O)cc2)CC1)Nc1cc(S(=O)(=O)N2CCCC2)ccc1Cl	23µM*	?	11%	i	i
CCC(C)NC(=O)COC(=O)c1csc2c1CCCC2 (stereo not drawn)	12%	-1%	6%	23µM*	i
CN(CC(=O)Nc1ccc(Cl)c(C(F)(F)F)c1)C(=O)C1CC(=O)N(c2ccc3c(c2)OCCO3)C1 (stereo not drawn)	.	.	.	i	i
CCn1c(=O)c(NC(=O)c2ccccc2)c2n(c1=S)CCCCC2	-18%	-1%	0%	i	i
Cc1cc(C(=O)Cn2ncc(Cl)c(Cl)c2=O)c(C)n1CC(F)(F)F	?	5.8µM*	2.6µM*	?	?
O=C(COc1ccc([N+](=O)[O-])cc1)Nc1ccc2c(c1)nc1n2CCOC1	4%	?	23µM*	?	i
COc1ccc2cnn(CCOc3cc(C)ccc3C(C)C)c(=O)c2c1OC	?	?	?	i	6.5µM*
COc1cc2[nH]c(=S)nc(NCCc3ccc(C)cc3)c2cc1OC	-29%	?	23µM*	i	i
O=C(/C=C/c1ccco1)NC(=S)Nc1cccc(-c2nc3ccccc3o2)c1	?	9.2µM*	3.7µM*	?	8.2µM*
CC(C)Cc1nnc(NC(=O)CSc2nc(N)cc(=O)[nH]2)s1	6%	-7%	1%	i	i
Cn1c(CCc2nc3ccccc3[nH]2)nnc1SCC#N	21µM*	1%	10%	?	i
COc1ccc(-n2c(-c3ccccc3)cc3c2CCCC3=O)cc1	4%	3%	?	?	12µM*
CSCCC(NS(=O)(=O)c1ccc(Cl)cc1)C(=O)OCC(=O)c1ccc(F)cc1 (stereo not drawn)	-6%	-4%	-4%	i	i
CCSc1nnnn1-c1ccccc1	13%	0%[9.22 µM]	-3%	i	i
O=C(Nc1ccc(N2CCOCC2)cc1)c1cccc2ccccc12	-8%	9.2µM*	29%	?	?
CS(=O)(=O)Nc1ccc2c(c1)C(=O)OC2	-2%	-4%	5%	i	i
